S1P4 antag: S1P4 receptor antagonists, primary screen, cell-based | Sphingosine 1-phosphate receptor 4 (Homo sapiens), O95977 | S1P4-expressing cells, antagonist mode, reporter read-out | inhibition, % at 4.98 µM | hit rate 0.26% among 220,000 | AID 1510, 2009; in the data active = inhibition above about 29%
Target sequence (O95977 whole entry, looked up): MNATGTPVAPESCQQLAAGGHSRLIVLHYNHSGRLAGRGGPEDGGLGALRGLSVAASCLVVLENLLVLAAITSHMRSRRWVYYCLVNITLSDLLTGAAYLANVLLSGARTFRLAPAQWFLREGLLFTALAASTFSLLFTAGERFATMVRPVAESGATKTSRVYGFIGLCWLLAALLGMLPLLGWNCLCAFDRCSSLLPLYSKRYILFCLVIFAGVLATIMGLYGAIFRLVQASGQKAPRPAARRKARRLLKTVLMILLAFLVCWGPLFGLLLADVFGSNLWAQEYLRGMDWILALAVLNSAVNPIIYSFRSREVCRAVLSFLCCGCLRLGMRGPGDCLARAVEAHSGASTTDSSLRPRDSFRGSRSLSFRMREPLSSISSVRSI
INS promoter inh: inhibitors of insulin promoter-driven GFP, primary screen, imaging, TRM-6 cells (human fetal islet line), eGFP reporter, cell count | reporter expression induced with tamoxifen | inhibition, % at 2 µM | hit rate 0.9% among 130,000 | AID 1273, 2008;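 active = inhibition above the mean plus 3 SD, with well images judged a real hit on visual review, cut at about 60% in these data, passing the limit was not always enough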
Insulin prom up: insulin promoter activators in MIN6 cells, imaging, high-content screening, mouse beta cells. MIN6 insulin promoter-GFP reporter; stronger effect = higher value. z-score at 5 µM. hit rate 0.3% among 190,000. AID 1625, 2009;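 active = z-score above 3 at 5 µM with at least 500 cells counted in the well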
S1P3 antagonist: S1P3 receptor antagonists, primary screen, cell-based. hit rate 0.27% among 170,000. Sphingosine 1-phosphate receptor 3 (Homo sapiens), Q99500. CHO S1P3 NFAT-BLA reporter, FRET fluorescence, antagonist mode. inhibition, % at 4.98 µM;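 active = inhibition above the plate cutoff, the mean inhibition of test wells on that plate plus 3 SD, cut at about 28% in these data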;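 note: cells challenged with S1P at its EC80 of 0.8 µM; blue over green emission ratio from cleaved BLA substrate after 4 h stimulation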
Hsp70 activator: Hsp70 transcriptional activators, primary screen, cell-based, HeLa, Hsp70 promoter luciferase, luminescence, 10 µM | activation, % at 10 µM | HeLa Hsp70 promoter luciferase reporter; scaled: vehicle 0, proteasome-inhibitor control 100% | AID 1203, 2008 | hit rate 0.04% among 200,000;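 active = activation above the mean across all tested compounds plus 3 SD, cutoff set per campaign, cut at about 5.5% in these data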
S1P4 ag: S1P4 receptor agonists, primary screen, cell-based. Sphingosine 1-phosphate receptor 4 (Homo sapiens), O95977. S1P4-expressing cell line, agonist reporter assay. activation, % at 4.98 µM. hit rate 0.35% among 220,000. AID 1509, 2009; in the data active = activation above about 11%
S1P4 ag conf: S1P4 receptor agonists, retest, confirmation, cell-based, high throughput. S1P4 agonist cell-based reporter assay. activation, % at 4.98 µM. hit rate 7% among 740. shares compounds with S1P4 ag; in the data active = activation above about 12%
S1P1 ag: S1P1 receptor agonists, human, counter-screen for S1P4 agonist project, cell-based | activation, % at 4.98 µM | S1P1 agonist cell-based assay, activation | hit rate 4% among 740 | shares compounds with S1P4 ag; in the data active = activation above about 21%
A number is an active result; i = inactive; nt = no result shown. The list is not random: actives were taken first. Their share in the collection is about 1.5%.

SMILES	S1P4 antag	INS promoter inh	Insulin prom up	S1P3 antagonist	Hsp70 activator	S1P4 ag	S1P4 ag conf	S1P1 ag
CC(=O)Nc1ccc(S(=O)(=O)N(CCO)Cc2ccccc2)cc1	i	i	nt	nt	i	i	nt	nt
Cc1ccc(NC(=O)CS(=O)CC(=O)NCCCN(C)c2ccccc2)cc1 (stereo not given)	i	i	i	i	i	25	i	i
O=C(NC(=S)NCCN1CCOCC1)c1ccc(Cl)cc1Cl	i	nt	i	nt	i	i	nt	nt
Cc1ccc(/C=C/C(=O)O)cc1S(=O)(=O)N(CCO)CCO	i	i	i	i	i	36.6	i	i
CCOC(=O)c1cc2occc2n1Cc1c(F)cccc1Cl	i	i	i	nt	i	i	nt	nt
Cc1cc(=O)c2ccccc2n1CC(=O)NCc1ccccc1	i	i	i	i	i	19	i	i
Nc1ccccc1-c1nc2ccccc2s1	i	nt	i	i	i	i	nt	nt
COc1cccc(Cn2cccc(NC(=O)Nc3ccc(C#N)cc3)c2=O)c1	i	i	i	nt	i	i	nt	nt
N#Cc1c(N)nc2c(c1-c1ccncc1)CCCCC2	i	i	i	i	i	135.1	i	i
COc1ccc(/C(C)=N/NC(=O)CNC(=O)c2cccs2)cc1OC	i	i	i	i	i	30	i	i
Cc1c(/C=C/C(=O)c2ccc(Cl)s2)cnn1C	i	75.0	nt	nt	i	12.8	i	i
CCNS(=O)(=O)c1ccc(CCC(=O)NCc2ccccc2)cc1	i	i	i	i	i	i	nt	nt
CCOC(=O)CS(=O)(=O)c1ccc(O)cc1	i	nt	i	i	i	22	i	i
S=C(Nc1ccc(Cl)cc1)c1nc2ccccc2[nH]1	i	nt	i	i	i	i	nt	nt
C/C(CC(=O)Nc1ccc(OCc2ccccc2)cc1)=N\NC(=O)C(=O)Nc1cccc(C)c1	i	i	i	i	i	19	i	i
Cc1cccn2c(CNC3CCCc4ccccc43)c(C(=O)N3CCCCC3)nc12 (stereo not given)	i	nt	i	i	i	i	nt	nt
COc1cccc(CC(NC(C)=O)C(=O)NC2CCN(c3c(Cc4ccccc4)c(C)nc4ncnn34)CC2)c1OC (stereo not given)	i	i	nt	i	i	14.2	i	i
c1ccc(-n2ncc3c2ncn2cnnc32)cc1	i	i	i	i	i	i	nt	nt
OCC(O)C1OC(Nc2ccc(Cl)cc2)C(O)C1O (stereo not given)	i	nt	i	i	nt	71	i	i
O=[N+]([O-])c1ccc(OCCO)c(P(=O)(c2ccccc2)c2ccccc2)c1	i	nt	i	i	nt	155	i	i
CC(=O)Nc1ccccc1-c1nc2ccccc2nc1OCC(=O)c1ccc2ccccc2c1	i	nt	i	nt	i	i	nt	nt
O=C(COc1ccc(Cl)cc1Cl)NCCC1=CCCCC1	i	i	i	nt	i	i	nt	nt
Cn1c(-c2cc3ccc(OC(=O)C(C)(C)C)cc3oc2=O)nc2ccccc21	i	i	nt	nt	i	24	18	i
CCOC(=O)C/C(C)=N/NC(=O)COc1ccccc1C	i	nt	i	i	i	88.9	i	i
CCNS(=O)(=O)c1cc(OC)ccc1OC	i	i	i	nt	i	16	i	i
SMILES	S1P4 antag	INS promoter inh	Insulin prom up	S1P3 antagonist	Hsp70 activator	S1P4 ag	S1P4 ag conf	S1P1 ag
CCOC(=O)C1CCN(CC(=O)Nc2c(C(=O)OC)[nH]c3cccc(Cl)c23)CC1	i	i	i	i	i	i	nt	nt
Cc1cc2c(cc1C)CSC(c1ccccc1OC(=O)C(C)C)SC2	i	nt	i	nt	i	i	nt	nt
Cc1ccc(C(=O)NCC#N)cc1	i	i	i	i	i	i	nt	nt
COc1cccc(C2=NOC(C(=O)NCc3ccc(F)cc3)C2)c1 (stereo not given)	i	i	i	i	i	i	nt	nt
c1ccc(C2=Nn3c(Cn4nnc5ccccc54)nnc3SC2)cc1	i	nt	i	i	nt	i	nt	nt
COc1cccc(C2CN(c3ccc(F)cc3F)N=C2c2cccs2)c1OC (stereo not given)	i	i	nt	nt	i	25	15	43
c1ccc(-c2ncc(-c3ccn[nH]3)s2)cc1	i	i	i	i	i	i	nt	nt
Cc1ccc(-n2nnnc2-c2ccccc2)cc1	i	i	i	i	i	i	nt	nt
CC(=O)c1ccc(Oc2ccc(C(=O)c3ccc(C)c(C)c3)cc2[N+](=O)[O-])cc1	i	i	i	i	i	14	i	i
O=C(NCc1ccc(F)cc1)c1noc2c1CCCC2	i	i	i	i	i	i	nt	nt
Cc1cc(Nc2cc(F)ccc2C)n2nc(C)nc2n1	i	i	i	i	i	14.1	i	i
CC(C)n1cc(CN2CCN(CCc3ccccc3)C(CCO)C2)cn1 (stereo not given)	i	nt	i	i	i	13.7	i	i
Cc1ccccc1-c1nc(CS(=O)CC(=O)NCCCN(C)c2ccccc2)c(C)o1 (stereo not given)	i	i	i	i	i	i	nt	nt
COc1cc(C=C(c2nc3ccccc3s2)c2nc3ccccc3s2)ccc1O	i	i	i	i	i	i	nt	nt
O=C(Nc1ccccc1C(=O)NC(Cc1c[nH]c2ccccc12)C(=O)O)c1ccccc1 (stereo not given)	i	nt	i	i	nt	11.3	i	i
O=C(O)CCC(=O)Nc1ccccc1C(=O)N1CCN(c2ccc(Cl)cc2)CC1	i	nt	i	i	i	122.0	i	i
Cc1nnc(SCCn2c(N3CCN(C)CC3)nc3c2c(=O)n(C)c(=O)n3C)s1	i	i	i	i	i	45	i	i
COc1ccc(OC)c2c(C)cc(NCCN3CCOCC3)nc12	i	i	i	i	i	i	nt	nt
CCN=c1scc(C)n1/N=C/c1ccsc1	i	i	i	i	i	165.2	i	i
O=C(Nc1nc(-c2ccccn2)cs1)C1COc2ccccc2O1 (stereo not given)	i	i	i	i	i	37.6	i	i
COC(=O)NC(=S)N1CCOCC1	i	i	i	i	i	i	nt	nt
CC1=CC(C)(C)Nc2ccc(OC(=O)c3cccnc3)cc21	i	nt	i	i	i	i	nt	nt
CCc1cc(=O)oc2c(CN3CCN(C)CC3)c(O)c(Cl)cc12	i	i	i	nt	i	11	i	i
O=C(CN1CCOCC1)Nc1ccc(N2CCN(c3ccccc3)CC2)c(F)c1	i	nt	i	i	i	i	nt	nt
Cc1ccc(Oc2nc3c(C)cccn3c(=O)c2/C=C(\C#N)C(N)=O)cc1	i	nt	i	i	nt	20	i	i
COc1cc(/C=N/NC(=O)COc2cccc(F)c2)ccc1OS(=O)(=O)c1ccc(C)cc1	i	i	i	i	i	i	nt	nt
